# “And” between values parts separate entries of the source, which are not always exact repeats. Equal entries are not always repeated. Unmarked numbers belong to inactive results. This is one part of the list. The source made the active and inactive calls. Cut-off read from the data, not from the text of the source, unless noted: active = inhibition above about 25%; inactive = the rest.
# Assays:
# [1] = target: Nuclear receptor coactivator 1 (Homo sapiens) (UniProt Q15788); assay: NCOA1 GAL4-fusion reporter inhibition – cell-based, luminescence, quadruplicate, confirmation (AID 588820;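 active = mean inhibition above 46.68%, the untreated control wells mean plus 3 SD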;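 note: 0% = DMSO wells and 100% = gossypol 36 µM treated wells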); settings: HEK293 GAL4-SRC1 luciferase reporter, at 3.6 µM, hits give high values
# Nuclear receptor coactivator 1 (Homo sapiens), sequence (Q15788 whole entry, looked up, the tested form may be a part): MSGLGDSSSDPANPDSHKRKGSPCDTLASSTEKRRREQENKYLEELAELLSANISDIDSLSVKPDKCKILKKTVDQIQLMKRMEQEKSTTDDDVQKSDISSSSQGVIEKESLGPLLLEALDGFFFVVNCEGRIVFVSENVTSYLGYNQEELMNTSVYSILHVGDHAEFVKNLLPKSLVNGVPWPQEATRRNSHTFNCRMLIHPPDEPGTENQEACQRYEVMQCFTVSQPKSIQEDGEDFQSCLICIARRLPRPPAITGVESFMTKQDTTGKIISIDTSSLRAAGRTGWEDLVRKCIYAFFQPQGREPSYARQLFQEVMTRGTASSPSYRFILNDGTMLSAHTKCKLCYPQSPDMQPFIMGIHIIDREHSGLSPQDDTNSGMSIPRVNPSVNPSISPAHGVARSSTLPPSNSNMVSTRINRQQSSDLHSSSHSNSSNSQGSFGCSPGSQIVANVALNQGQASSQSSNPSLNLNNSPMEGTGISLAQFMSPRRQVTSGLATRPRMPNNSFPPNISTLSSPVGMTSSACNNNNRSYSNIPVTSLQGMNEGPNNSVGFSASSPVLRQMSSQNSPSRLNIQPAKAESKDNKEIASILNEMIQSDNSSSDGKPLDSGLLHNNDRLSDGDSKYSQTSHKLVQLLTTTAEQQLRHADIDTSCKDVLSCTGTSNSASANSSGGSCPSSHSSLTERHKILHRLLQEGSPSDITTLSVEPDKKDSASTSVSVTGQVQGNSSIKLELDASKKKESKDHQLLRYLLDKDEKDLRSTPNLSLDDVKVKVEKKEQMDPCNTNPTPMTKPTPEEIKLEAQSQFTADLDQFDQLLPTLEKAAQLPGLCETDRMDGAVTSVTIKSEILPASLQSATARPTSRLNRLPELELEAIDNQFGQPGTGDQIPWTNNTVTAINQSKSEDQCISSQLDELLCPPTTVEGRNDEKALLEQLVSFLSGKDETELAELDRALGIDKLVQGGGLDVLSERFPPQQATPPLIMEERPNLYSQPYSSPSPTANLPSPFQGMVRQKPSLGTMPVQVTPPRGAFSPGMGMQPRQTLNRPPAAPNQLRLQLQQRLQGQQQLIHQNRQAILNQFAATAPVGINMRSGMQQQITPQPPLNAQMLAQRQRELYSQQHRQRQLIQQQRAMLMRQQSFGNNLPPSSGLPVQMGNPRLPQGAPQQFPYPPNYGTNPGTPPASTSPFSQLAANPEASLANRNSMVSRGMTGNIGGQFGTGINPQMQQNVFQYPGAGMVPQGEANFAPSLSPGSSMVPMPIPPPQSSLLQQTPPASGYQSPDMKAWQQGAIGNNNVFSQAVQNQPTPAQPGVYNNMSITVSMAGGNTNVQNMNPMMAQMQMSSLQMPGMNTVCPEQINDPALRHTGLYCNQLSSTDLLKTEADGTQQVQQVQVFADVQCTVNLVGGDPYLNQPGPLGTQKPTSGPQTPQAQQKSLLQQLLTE
# [2] = repression of VP16-driven luciferase reporter – cell-based, luminescence, high throughput, counter-screen for SRC1 inhibitor project (AID 588824); settings: cell-based VP16 transactivation luciferase luminescence; at 3.6 µM; hits give high values
# [3] = system: transactivating tegument protein VP16 (Human herpesvirus 1); assay: compounds suppressing VP16-driven luciferase signal – cell-based, luminescence, single concentration, counter-screen for SRC2 inhibitor project (AID 652007; in the data active = inhibition above about 36%); settings: cell-based VP16 transactivation luciferase reporter, at 8.9 µM, hits give high values
# [4] = target: Nuclear receptor coactivator 2 (Homo sapiens) (UniProt Q15596); assay: inhibition of GAL4-SRC2 driven luciferase expression – cell-based, luminescence, HEK293, triplicate, confirmation (AID 652008;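 active = mean inhibition above 46.5%, the solvent-only control mean plus 3 SD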;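 note: 0% = DMSO-treated cells and 100% = Gossypol at 36 µM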); settings: HEK293 GAL4-SRC2 luciferase reporter, at 8.9 µM, hits give high values
# Nuclear receptor coactivator 2 (Homo sapiens), sequence (Q15596 whole entry, looked up, the tested form may be a part): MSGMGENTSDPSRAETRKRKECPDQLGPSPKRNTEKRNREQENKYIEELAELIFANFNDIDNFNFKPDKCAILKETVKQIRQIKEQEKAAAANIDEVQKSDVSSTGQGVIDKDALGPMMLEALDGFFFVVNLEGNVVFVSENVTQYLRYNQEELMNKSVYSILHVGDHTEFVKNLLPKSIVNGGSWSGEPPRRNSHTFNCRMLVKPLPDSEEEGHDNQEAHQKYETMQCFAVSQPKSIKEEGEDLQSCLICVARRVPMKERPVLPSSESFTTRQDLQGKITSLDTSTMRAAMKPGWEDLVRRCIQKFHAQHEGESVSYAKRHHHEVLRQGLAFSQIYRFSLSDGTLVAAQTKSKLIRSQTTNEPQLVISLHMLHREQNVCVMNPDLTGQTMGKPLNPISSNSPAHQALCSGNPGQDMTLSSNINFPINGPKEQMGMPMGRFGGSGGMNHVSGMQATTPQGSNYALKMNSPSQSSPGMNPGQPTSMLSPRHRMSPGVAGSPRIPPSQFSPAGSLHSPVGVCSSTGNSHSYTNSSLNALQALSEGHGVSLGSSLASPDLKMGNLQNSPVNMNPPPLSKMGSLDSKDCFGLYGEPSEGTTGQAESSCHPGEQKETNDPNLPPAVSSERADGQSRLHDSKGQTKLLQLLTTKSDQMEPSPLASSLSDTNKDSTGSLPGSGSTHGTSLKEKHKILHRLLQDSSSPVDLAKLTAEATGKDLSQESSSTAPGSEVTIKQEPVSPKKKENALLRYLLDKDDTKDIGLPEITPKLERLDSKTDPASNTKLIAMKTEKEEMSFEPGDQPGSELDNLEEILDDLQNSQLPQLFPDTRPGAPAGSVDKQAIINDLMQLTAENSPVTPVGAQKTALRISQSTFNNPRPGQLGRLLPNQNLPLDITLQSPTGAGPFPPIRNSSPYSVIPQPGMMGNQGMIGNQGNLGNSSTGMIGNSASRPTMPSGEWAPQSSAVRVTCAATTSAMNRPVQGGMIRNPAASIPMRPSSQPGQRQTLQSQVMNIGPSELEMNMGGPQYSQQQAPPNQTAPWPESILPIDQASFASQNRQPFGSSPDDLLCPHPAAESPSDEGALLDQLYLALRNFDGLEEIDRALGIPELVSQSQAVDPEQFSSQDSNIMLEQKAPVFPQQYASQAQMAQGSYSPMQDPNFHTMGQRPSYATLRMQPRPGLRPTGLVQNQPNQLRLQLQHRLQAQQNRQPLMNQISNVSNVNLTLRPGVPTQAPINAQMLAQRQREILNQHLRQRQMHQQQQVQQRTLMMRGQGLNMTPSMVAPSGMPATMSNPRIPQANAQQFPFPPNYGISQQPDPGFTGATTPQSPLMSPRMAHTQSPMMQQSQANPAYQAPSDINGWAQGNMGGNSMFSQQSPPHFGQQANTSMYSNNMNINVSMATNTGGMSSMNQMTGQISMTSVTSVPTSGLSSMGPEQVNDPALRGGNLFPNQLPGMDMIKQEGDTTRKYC
# [5] = target: Nuclear receptor subfamily 5 group A member 2 (Homo sapiens) (UniProt O00482); assay: NR5A2 activity suppression in reporter cells – cell-based, luminescence, confirmation (AID 651613; in the data active = inhibition above about 42%;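 note: HEK293T cells co-transfected with LRH-1 and StAR promoter luciferase reporter; 0% = vehicle wells and 100% = parental cells lacking receptor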); settings: cell-based LRH-1 luciferase reporter, inverse agonism; at 3.6 µM; hits give high values
# Nuclear receptor subfamily 5 group A member 2 (Homo sapiens), sequence (O00482 whole entry, looked up): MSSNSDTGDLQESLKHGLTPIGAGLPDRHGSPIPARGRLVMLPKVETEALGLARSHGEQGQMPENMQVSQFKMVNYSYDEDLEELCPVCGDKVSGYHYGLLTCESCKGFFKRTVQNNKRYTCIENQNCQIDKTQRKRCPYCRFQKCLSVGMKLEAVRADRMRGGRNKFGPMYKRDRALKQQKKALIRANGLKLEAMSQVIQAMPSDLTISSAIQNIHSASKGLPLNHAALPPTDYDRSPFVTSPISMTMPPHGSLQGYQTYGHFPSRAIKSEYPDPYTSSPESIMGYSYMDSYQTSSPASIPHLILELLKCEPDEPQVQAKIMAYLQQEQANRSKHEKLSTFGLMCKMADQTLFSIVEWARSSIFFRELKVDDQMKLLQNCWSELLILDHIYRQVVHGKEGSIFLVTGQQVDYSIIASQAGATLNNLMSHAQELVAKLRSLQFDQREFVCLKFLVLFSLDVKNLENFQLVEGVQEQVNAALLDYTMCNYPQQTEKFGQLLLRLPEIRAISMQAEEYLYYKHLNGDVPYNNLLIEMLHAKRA
# [6] = target: Steroidogenic factor 1 (Homo sapiens) (UniProt Q13285); assay: inverse agonism at SF1 nuclear receptor – cell-based, luminescence, high throughput, counter-screen for LRH-1 inverse agonist project (AID 651614; in the data active = inhibition above about 44%;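 note: cells cotransfected with StAR promoter reporter and SF1 expression vector; 0% = vehicle on cells with receptor and 100% = vehicle on cells lacking receptor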); settings: cell-based SF1 luciferase reporter, at 3.6 µM, hits give high values
# Steroidogenic factor 1 (Homo sapiens), sequence (Q13285 whole entry, looked up): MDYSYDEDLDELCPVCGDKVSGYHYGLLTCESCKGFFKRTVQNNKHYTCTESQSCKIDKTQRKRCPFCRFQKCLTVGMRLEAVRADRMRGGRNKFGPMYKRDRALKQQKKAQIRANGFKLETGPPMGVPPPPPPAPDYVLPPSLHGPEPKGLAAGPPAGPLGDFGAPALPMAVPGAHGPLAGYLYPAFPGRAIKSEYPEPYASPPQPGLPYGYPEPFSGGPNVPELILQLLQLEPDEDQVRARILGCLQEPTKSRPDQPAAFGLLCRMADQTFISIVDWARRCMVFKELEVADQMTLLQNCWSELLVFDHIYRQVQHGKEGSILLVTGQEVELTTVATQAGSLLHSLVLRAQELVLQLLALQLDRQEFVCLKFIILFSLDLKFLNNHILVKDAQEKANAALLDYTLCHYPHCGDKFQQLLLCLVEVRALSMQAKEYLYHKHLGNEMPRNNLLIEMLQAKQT
# [7] = StAR promoter reporter inhibitors, counter-screen for LRH-1 inverse agonist project, cell-based, luminescence, high throughput (AID 651611; in the data active = inhibition above about 28%); settings: StAR promoter luciferase reporter counterscreen, at 3.6 µM, hits give high values
# [8] = compounds suppressing VP16-driven luciferase signal – cell-based, luminescence, high throughput, counter-screen for LRH-1 inverse agonist project (AID 651615; in the data active = inhibition above about 33%); settings: Gal4-VP16 luciferase reporter cells, at 3.6 µM, hits give high values
# [9] = target: Oxysterols receptor LXR-beta (Homo sapiens) (UniProt P55055); assay: nonspecific reporter activation via LXR – cell-based, luminescence, HEK293, H. contortus campaign, counter-screen for hcDAF-12 agonist project, confirmation (AID 743027;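 active = mean percent activation of the reporter above a cutoff set as the average over tested compounds plus their standard deviation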); settings: HEK293 Gal4-LXR tk-luc reporter, 24 h, at 6.8 µM, hits give high values, normalized: DMSO 0%, positive control 100%
# [10] = system: Nuclear hormone receptor DAF-12 (Haemonchus contortus); assay: hcDAF-12 luciferase reporter activation, retest – cell-based, luminescence, HEK293, lit1-tk-luc, triplicate, confirmation (AID 743032;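 active = mean activation across triplicate tests above the threshold derived from the earlier primary screen, cut at about 5.5% in these data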;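 note: 0% = DMSO only wells and 100% = 3 µM Δ7-dafachronic acid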); settings: HEK293 hcDAF-12 lit1-tk-luc reporter, at 6.8 µM, hits give high values, % of Δ7-dafachronic acid response
# [11] = VP16-driven transactivation reporter suppression – cell-based, luminescence, HEK293, counter-screen for COUP-TFII antagonist project (AID 687007; in the data active = inhibition above about 13%); settings: HEK293 Gal4-VP16 luciferase reporter, at 8.5 µM, hits give high values
# [12] = target: COUP transcription factor 2 (Homo sapiens) (UniProt P24468); assay: retest of COUP-TFII reporter suppressors – cell-based, luciferase reporter, HEK293, triplicate, confirmation (AID 687008;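 active = mean inhibition over three repeats above a set limit taken from the earlier primary screen, cut at about 38% in these data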;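 note: 100% = cells given the luciferase reporter alone without the COUP-TF2 vector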); settings: HEK293 NGFI-A luciferase reporter, luminescence; at 8.5 µM; hits give high values
# [13] = system: DAF-12 nuclear receptor (Heterodera glycines), GAL4-LBD fusion; assay: hgDAF-12 GAL4 fusion reporter activation, retest – cell-based, luminescence, HEK293, GAL4-LBD fusion, confirmation (AID 743050;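 active = mean activation over triplicate wells above the hit cutoff derived from the earlier primary screen, cut at about 11% in these data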;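 note: 0% = DMSO low control and 100% = 2 mM sodium butyrate high control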); settings: HEK293 GAL4-hgDAF12 luciferase reporter, agonist mode; at 6.8 µM; hits give high values; percent of butyrate response
# [14] = target: Oxysterols receptor LXR-beta (Homo sapiens) (UniProt P55055); assay: nonspecific reporter activation via LXR – cell-based, luminescence, HEK293, H. glycines campaign, counter-screen for hgDAF-12 agonist project, confirmation (AID 743051;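 active = mean activation of the triplicate above a set limit carried over from the primary screen, none filed active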); settings: HEK293 Gal4-LXR luciferase reporter, 24 h; at 6.8 µM; hits give high values
# [15] = target: Receptor-interacting serine/threonine-protein kinase 2 (Homo sapiens) (UniProt O43353); assay: inhibitors of RIPK2 association with NOD2 – fluorescence, CHO cells, BLA complementation, triplicate, confirmation (AID 624370;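 active = mean inhibition across replicates above a set limit taken from the earlier primary screen, cut at about 21% in these data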;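 note: 0% = DMSO-only wells and the high end = clavulanate BLA-blocked wells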); settings: CCF4 FRET, at 4.98 µM, hits give high values
# Receptor-interacting serine/threonine-protein kinase 2 (Homo sapiens), sequence (O43353 whole entry, looked up): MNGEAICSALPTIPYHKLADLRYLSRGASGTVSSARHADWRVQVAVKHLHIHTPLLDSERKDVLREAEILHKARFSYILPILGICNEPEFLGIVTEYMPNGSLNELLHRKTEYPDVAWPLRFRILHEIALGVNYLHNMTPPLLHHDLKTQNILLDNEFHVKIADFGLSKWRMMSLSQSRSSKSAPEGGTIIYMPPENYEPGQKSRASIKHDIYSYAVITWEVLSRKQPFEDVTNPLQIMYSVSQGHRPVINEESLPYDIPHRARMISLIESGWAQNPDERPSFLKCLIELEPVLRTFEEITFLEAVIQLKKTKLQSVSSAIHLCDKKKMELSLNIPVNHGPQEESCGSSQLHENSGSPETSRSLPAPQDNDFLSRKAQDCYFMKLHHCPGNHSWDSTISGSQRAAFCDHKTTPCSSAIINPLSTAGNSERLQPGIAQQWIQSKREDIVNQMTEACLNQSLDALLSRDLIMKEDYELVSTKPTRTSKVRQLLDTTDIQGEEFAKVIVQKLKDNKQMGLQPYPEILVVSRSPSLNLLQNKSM
# [16] = BLA reporter readout interference – cell-based, CHO-K1 CMV-bla, CCF4 FRET, fluorescence, artefact control for NOD2-RIPK2 interaction inhibitor project, confirmation (AID 624371;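 active = mean inhibition above the low-control mean inhibition plus three low-control SD, cut at about 11% in these data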;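 note: 0% = DMSO only wells and 100% = clavulanate high control wells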); settings: CCF4 FRET ratio, counterscreen, at 4.98 µM, hits give high values
# [17] = target: Photoreceptor-specific nuclear receptor (Homo sapiens) (UniProt Q9Y5X4); assay: retest of NR2E3-NCOR disrupting agonists – cell-based, luminescence, CHO-S two-hybrid, confirmation (AID 624378;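 active = average inhibition above a cutoff equal to the mean inhibition of all tested compounds plus one SD, cut at about 70% in these data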;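 note: 0% = DMSO in NR2E3 cells and 100% = DMSO in cells lacking NR2E3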); settings: CHO-S mammalian two-hybrid NR2E3-NCOR, luciferase luminescence; at 3.98 µM; hits give high values
# Photoreceptor-specific nuclear receptor (Homo sapiens), sequence (Q9Y5X4 whole entry, looked up): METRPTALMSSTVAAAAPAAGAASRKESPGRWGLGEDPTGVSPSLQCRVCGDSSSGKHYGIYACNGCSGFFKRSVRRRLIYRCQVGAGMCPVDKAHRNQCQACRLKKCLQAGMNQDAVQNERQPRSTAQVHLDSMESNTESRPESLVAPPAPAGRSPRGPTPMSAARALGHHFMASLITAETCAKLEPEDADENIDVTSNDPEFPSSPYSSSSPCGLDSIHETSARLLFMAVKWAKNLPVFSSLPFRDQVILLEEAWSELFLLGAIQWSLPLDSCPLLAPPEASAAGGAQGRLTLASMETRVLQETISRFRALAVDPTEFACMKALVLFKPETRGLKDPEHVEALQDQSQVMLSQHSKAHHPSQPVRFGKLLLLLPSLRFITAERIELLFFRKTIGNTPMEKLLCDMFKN
# [18] = nonselective effects on VP16 transactivation – cell-based, luminescence, CHO-S, high throughput, counter-screen for NR2E3 agonist project, confirmation (AID 624379;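 active = mean inhibition above a cutoff equal to the average over all tested compounds plus one standard deviation, cut at about 70% in these data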;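 note: 0% = DMSO with VP16-transfected cells and 100% = DMSO with cells lacking VP16; higher means less reporter light so more repression of VP16 activity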); settings: CHO-S GAL4-VP16 luciferase reporter, at 3.98 µM, hits give high values
compound,measurement,setting,value
CCN(C(=O)c1cc(S(=O)(=O)N2CCCCC2)c[nH]1)c1ccc(OC)cc1,inhibition,[1],28.1%
same,inhibition,[2],22.5%
same,inhibition,[3],8.33%
same,inhibition,[4],25.9%
COc1ccc(CCNc2c(C)c(C)nc3ncnn23)cc1,inhibition,[1],-13.9%
same,inhibition,[2],29.1% (active)
same,inhibition,[5],58.5% (active)
same,inhibition,[6],62.6% (active)
O=C(Nc1ccc(OCc2ccccc2Cl)cc1)c1cccnc1,inhibition,[1],-2.33%
same,inhibition,[2],-5.23%
same,inhibition,[3],27%
same,inhibition,[4],52.2% (active)
CCN1CCN(C(=S)c2ccc(-c3ccccc3)cc2)CC1,inhibition,[1],37.8%
same,inhibition,[2],12.8%
same,inhibition,[3],15.4%
same,inhibition,[4],78.8% (active)
Cc1cc(NC2CCCC2)n2ncc(-c3ccccc3)c2n1,inhibition,[1],-78.1%
same,inhibition,[2],-34.6%
same,inhibition,[3],-46.2%
same,inhibition,[4],36.5%
Cc1noc(/C=C/c2ccco2)c1S(=O)(=O)N1CCC(C(=O)Nc2ccc(Cl)cn2)CC1,inhibition,[1],16.8%
same,inhibition,[2],24.4%
same,inhibition,[3],17.2%
same,inhibition,[4],24.2%
O=[N+]([O-])c1ccc2c(c1)-c1ccccc1C2=NO,inhibition,[1],21.4%
same,inhibition,[2],9.81%
same,inhibition,[3],12.1%
same,inhibition,[4],13.5%
Cc1ccc(Oc2ccc(C(=O)NCc3ccncc3)cc2)cc1,inhibition,[1],2.24%
same,inhibition,[2],23.4%
same,inhibition,[7],10.2%
same,inhibition,[5],76.8% (active)
same,inhibition,[6],67.9% (active)
same,inhibition,[8],52.9% (active)
same,inhibition,[3],7.11%
same,inhibition,[4],21.1%
O=C1c2c(O)ccc(O)c2C(=O)c2c(NCCNCCO)ccc(NCCNCCO)c21,inhibition,[1],-142% and -11.9%
same,inhibition,[2],20.7% and 0.91%
same,inhibition,[5],77.4% (active)
same,inhibition,[6],56.3% (active)
CN(C)CCNC(=O)c1ccc(Cl)c2cc3ccccc3nc12,inhibition,[1],14.8%
same,inhibition,[2],29.6% (active)
same,inhibition,[7],70.1% (active)
same,inhibition,[5],73.1% (active)
same,inhibition,[6],67.4% (active)
same,inhibition,[8],61% (active)
same,activation,[9],0.85%
same,activation,[10],8.92% (active)
COc1ccc(S(=O)(=O)N2CCOCC2)cc1NC(=O)CCNC(=O)c1ccc(Br)cc1,inhibition,[1],64.3% (active)
same,inhibition,[2],61.1% (active)
same,inhibition,[7],90.4% (active)
same,inhibition,[5],100% (active)
same,inhibition,[6],95% (active)
same,inhibition,[8],67.4% (active)
same,inhibition,[3],2.56%
same,inhibition,[4],44.6%
CC1CCN(c2ccc(-c3cccc(NC(=O)C(F)(F)F)c3)nn2)CC1,inhibition,[1],-55.7%
same,inhibition,[2],-29.6%
same,inhibition,[3],-9.14%
same,inhibition,[4],60% (active)
CCN(CC)CC(C)(C)C(=O)/C=C/c1ccc(/C=C/C(=O)C(C)(C)CN(CC)CC)cc1,inhibition,[7],84.9% (active)
same,inhibition,[5],99.6% (active)
same,inhibition,[6],95.1% (active)
same,inhibition,[8],88.8% (active)
C=CCNc1ncnc2ccc(Br)cc12,inhibition,[11],9.27%
same,inhibition,[12],22.7%
OC[C@@H]1CN(Cc2ccncc2)C[C@H](n2cnc3c(N4CCN(c5ccccc5)CC4)ncnc32)O1,inhibition,[11],8.35%
same,inhibition,[12],44.6% (active)
CNc1cncc(-c2ccc(NS(C)(=O)=O)cc2)n1,activation,[13],8.61%
same,activation,[14],0.06%
O=C1/C(=C\c2ccc([N+](=O)[O-])cc2)CS(=O)(=O)C/C1=C/c1ccc([N+](=O)[O-])cc1,inhibition,[15],91.8% (active)
same,inhibition,[16],4.33%
same,inhibition,[17],96% (active)
same,inhibition,[18],53.2%
same,inhibition,[7],2.1%
same,inhibition,[5],89.5% (active)
same,inhibition,[6],79.7% (active)
same,inhibition,[8],70.2% (active)
O=C(NC1=CC(=O)c2ccccc2C1=O)c1ccccc1,inhibition,[15],89% (active)
same,inhibition,[16],-4.54%
same,inhibition,[17],6.41%
same,inhibition,[18],17.1%
O=[N+]([O-])c1ccc(NS(=O)(=O)c2ccccc2)c(Cl)c1,inhibition,[17],77.9% (active)
same,inhibition,[18],43.9%
Cc1nc(-c2ccc(F)cc2)c(CC(=O)Nc2cc(S(=O)(=O)N3CCCCC3)ccc2C)s1,inhibition,[17],56.8%
same,inhibition,[18],-7.22%
CC(=O)c1c(C)[nH]c(C(=O)COC(=O)c2cccc(S(=O)(=O)N(C)c3ccccc3)c2)c1C,inhibition,[17],23.8%
same,inhibition,[18],73.4% (active)
C/C(=N\NC(=S)NCc1ccccc1)c1ccc(Cl)cc1,inhibition,[17],-1.78%
same,inhibition,[18],-14.2%

# From PubChem BioAssay
